Experimental data taken from PubChem BioAssay AID1491 (National Center for Advancing Translational Sciences (NCATS), 2009).
Where “and” joins values, the source holds several entries; their conditions need not be identical. Identical values can stand only once. Results filed as inconclusive are left out. Entries that show only a call come without a potency. Values without a mark were called inactive. Calls of active or inactive are those of the source. The call rests on the fitted dose curve; in most records, active means well fitted inhibition curve with a large enough effect in the main read-out, with a control signal flat; inconclusive means small, poorly fitted or top-dose-only effect, or a change in a side signal; inactive means flat fitted curve, though single readings scatter.

Molecular target: Neuropeptide S receptor (Homo sapiens) (UniProt Q6W5P4)
Experiment: Confirmation Concentration-Response Assay for Antagonists of the Neuropeptide S Receptor: cAMP Signal Transduction
Conditions: CHO-NPSR cells, cAMP TR-FRET, antagonist mode; series mostly up to 22.3 µM
Description: NIH Chemical Genomics Center [NCGC] NIH Molecular Libraries Probe Production centers Network [MLPCN] MLPCN Grant: X01-DA026210-01 Assay Submitter (PI): Heilig, Markus Alexander NCGC Assay Overview: Neuropeptide S receptor (NPSR), previously known as GPR154, is a recently de-orphanized G protein coupled receptor. Its endogenous ligand is the 20 amino acids peptide Neuropeptide S (NPS). […] NPS and its receptor are found in various tissues. Specifically they are highly expressed in brain areas that have been implicated in modulation of arousal, stress and anxiety. Central administration of NPS in mice produces an unusual profile of activity by inducing wakefulness and arousal, while at the same time suppressing anxiety. Therefore, NPSR may represent a novel drug target for the treatment of sleep and anxiety disorders. To identify NPSR antagonists, we developed a cell-based cAMP assay. NPS can stimulate the production of cAMP in Chinese hamster ovary cells stably expressing NPS receptor. This change in intracellular cAMP level can be detected by a homogeneous LANCE cAMP assay based on the TR-FRET (time resolved fluorescence resonance energy transfer) between a europium-labeled cAMP tracer complex and a cAMP-specific antibody labeled with Alexa Fluor 647. The europium-labeled cAMP tracer complex is formed by the tight interaction between Biotin-cAMP (b-cAMP) and streptavidin labeled with Europium-W8044 chelate (Eu-SA). Light pulse at 320 nm excites the europium of the cAMP tracer and the energy emitted is transferred to the Alexa molecule bound to the cAMP antibody, generating a TR-FRET signal at 665 nm. Residual energy from the europium will produce a light at 620 nm. The native unlabeled cAMP from cell lysates competes with the europium-cAMP tracer for antibody binding and reversely reduces the emission signal of Alexa by interrupting FRET between the two labeled molecules. Both emission signals from the FRET donor (620 nm) and the acceptor (665 nm) can be detected by a plate reader in the TRF mode. Expression of result in fluorescence ratio (665 nm/620 nm) helps to normalize differences due to cell density and reagent dispensing. This assay was successfully optimized to a 1536-well plate format. Select compounds from the primary screen (AID 1461) were chosen for confirmation based on potency, efficacy, SAR, and activity across other assays in PubChem and at NCGC. Other compounds are analogs of active compounds from the primary sceen.
NCGC Assay Protocol Summary: A Chinese hamster ovary (CHO) cell line stably expressing the NPS receptor (CHO-NPSR) was obtained from Dr. Heilig lab at NIAAA and maintained in F-12 Kaighn's media (Invitrogen, Carlsbad, CA, 21127) supplemented with 10 % FBS, 100 units/ml penicillin, 100 ug/ml streptomycin and 250 ug/ml geneticin at 37C, 5% CO2 in a humidified atmosphere. Before the assay, aliquots of cells were frozen and stored at -135C. The assay was performed in 1536-well format. Data are reported for both the ratio of the two emission wavelengths, and also for the component 'donor' channel, Em2=620. […] IC50 values were determined from concentration-response data modeled with the standard Hill equation. NPS 1536-well assay protocol: (1) Fresh or frozen CHO-NPSR cells were suspended in F-12 Kaighn's media supplemented with 10 % FBS, 100 units/ml penicillin and 100 ug/ml streptomycin. Cells were plated at 4 ul/well (1200 cells) to white, tissue culture treated 1536-well plates, and then cultured at 37C, 5 % CO2 for 16 to 30 hours. (2) Add 23 nl/well of compound in DMSO solution. The final titration for each compound was between 0.6 nM and 46 uM. (3) Add 1 ul of stimulation reagent (1X HBSS buffer, 5 mM HEPES, 0.1% BSA, 500 uM RO-201724 (Sigma-Aldrich, B8279), 1.5% Alexa 647-labeled anti-cAMP antibody (from Perkin Elmer), 100 nM NPS) (4) Incubation at 37C, 5 % CO2 for 60 min. (5) Add 1 ul/well detection reagent. […]
Potency means the concentration at half of the fitted maximal effect.

Sequence of Neuropeptide S receptor (Homo sapiens) (Q6W5P4 whole entry, looked up): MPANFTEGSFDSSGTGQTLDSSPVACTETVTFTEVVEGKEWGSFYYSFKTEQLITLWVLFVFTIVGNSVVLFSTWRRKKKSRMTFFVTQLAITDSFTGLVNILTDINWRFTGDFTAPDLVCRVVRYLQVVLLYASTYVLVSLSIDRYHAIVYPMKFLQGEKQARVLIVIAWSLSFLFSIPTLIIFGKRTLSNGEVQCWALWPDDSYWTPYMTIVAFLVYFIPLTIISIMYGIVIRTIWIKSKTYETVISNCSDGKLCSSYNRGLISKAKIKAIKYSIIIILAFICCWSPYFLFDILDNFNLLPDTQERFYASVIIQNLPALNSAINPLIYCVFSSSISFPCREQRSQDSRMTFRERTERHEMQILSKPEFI

| Compound | Potency | activity change, negative = inhibition |
| --- | --- | --- |
| O=C(NCCCN1CCOCC1)c1cc2c(=O)[nH]c3ccccc3c2s1 | inactive | – |
| CCC(=O)O[C@]1(C(=O)CCl)[C@@H](C)C[C@H]2[C@@H]3CCC4=CC(=O)C=C[C@]4(C)[C@@]3(F)[C@@H](O)C[C@@]21C | 11.2 µM (active) | – |
| Nc1ncnc2c1C(c1ccccc1)c1c(ccc3ccccc13)O2 (stereo not given) | 1 µM (active) | – |
| N=c1c2c(ncn1-c1ccccc1)Oc1ccc3ccccc3c1C2c1ccc2c(c1)OCO2 (stereo not given) | 2.51 µM (active) | – |
| O=S1(=O)Nc2c(ccc3cccnc23)-c2ccccc21 | 4.47 µM (active) | – |
| CCN(CC)S(=O)(=O)c1ccc2c(c1)nc(SC(C)C(N)=O)n2-c1ccc(OC)cc1 (stereo not given) | inactive | – |
| CCOC(=O)c1cnc(Nc2nc3ccccc3o2)nc1CSC(=S)N(CC)CC | inactive | – |
| Cc1ccc(NC(=S)NNC(C)(C)C)cc1 | inactive | – |
| CCC(C)(C)NC(=O)Cc1ccc(C)cc1 | inactive | – |
| S=C(Nc1ccccc1)Nc1nccs1 | inactive | – |
| COCCCn1cnc2c(c1=O)c1nc3ccccc3nc1n2CCc1ccccc1 | inactive | – |
| O=C(Cc1ccccc1)Nc1ncnc2c1C(c1ccccc1)c1c(ccc3ccccc13)O2 (stereo not given) | 1.58 µM (active) | – |
| CC1CCCc2sc3nc(N4CCN(CCO)CC4)n4ncnc4c3c21 (stereo not given) | inactive | – |
| CC1CCCCN1S(=O)(=O)c1ccc(C(=O)Nc2sccc2C(N)=O)cc1 (stereo not given) | 12.6 µM (active) and 14.1 µM (active) | – |
| O=C(c1ccccc1-c1nc2ccccc2[nH]1)N1CCCCC1 | inactive | – |
| C=CC1(C)CC(=O)C2(O)C(C)(O1)C(OC(C)=O)C(O)C1C(C)(C)CCC(O)C12C (stereo not given) | – | 6.07% [at 0.188 µM] |
| c1ccc(-c2ccc(-c3nc(-c4cccnc4)no3)cc2)cc1 | inactive | – |
| O=[N+]([O-])c1ccc(-c2nc(C(Cl)Cl)c3ccccc3n2)cc1 | inactive | – |
| Cc1ccc2nc3ccc(N4CCCCCCC4)nn3c(=O)c2c1 | inactive | – |
| O=C(/C=C/c1ccco1)NC(=S)Nc1nc(-c2ccc3ccccc3c2)cs1 | 3.98 µM (active) | – |

| Compound | Potency | activity change, negative = inhibition |
| --- | --- | --- |
| O=C(N/N=C/c1ccc([N+](=O)[O-])o1)c1ccc(O)cc1 | inactive | – |
| O=C(/C(=C/c1ccc(Cl)cc1)c1nc2ccccc2[nH]1)c1cccs1 | 8.91 µM (active) | – |
| COc1ccc(N(CC(=O)Nc2cccc(SC)c2)S(C)(=O)=O)cc1Cl | inactive | – |
| CCC(c1nnnn1C1CCCC1)N1CCN(c2ccccc2)CC1 (stereo not given) | inactive | – |
| Cc1cccc(-c2nnc(SCc3cc(=O)[nH]c4ccccc34)n2C)c1 | inactive | – |
| O=C(O)C1CCN(c2nc(-c3ccccc3)nc3c2oc2ccccc23)CC1 | inactive | – |
| COc1ccc(OC)c(C2C(C(=O)Nc3nc4ccccc4s3)=C(C)NC3=C2C(=O)CCC3)c1 (stereo not given) | 2.82 µM (active) | – |
| Cc1nn(C(=O)c2cccs2)c(N)c1-c1ccccc1 | inactive | – |
| CCC(Sc1ccc2nnc(-c3cccnc3)n2n1)C(=O)O (stereo not given) | inactive | – |
| COc1ccc(C(=O)N(Cc2ccco2)Cc2cccs2)c(O)c1 | inactive | – |
| CCOc1ccc(-n2c(=S)sc3c(=O)[nH]c(SCC(=O)C(C)(C)C)nc32)cc1 | 7.08 µM (active) | – |
| CCCCOc1ccc(OCCCN2CCOCC2)cc1 | inactive | – |
| O=C(O)CCCCCNc1nc(=S)[nH]c2ccccc12 | inactive | – |
| CCOC(=O)C1CCCN(c2ncnc3c2oc2ccccc23)C1 (stereo not given) | 50.1 µM (active) and 12.6 µM (active) | – |
| COc1cccc(C2c3c(ncn(-c4ccccc4)c3=N)Oc3ccc4ccccc4c32)c1OC (stereo not given) | 4.47 µM (active) | – |
| CN(Cc1cc(=O)[nH]c2ccccc12)C(=O)c1ccccc1 | inactive | – |
| CN(CC(=O)NCc1ccc(F)cc1)S(=O)(=O)c1cccc2nsnc12 | inactive | – |
| Cc1cccc(N2CCN(C(=O)c3ccc(CNc4c(N5CCC(C)CC5)c(=O)c4=O)cc3)CC2)c1C | inactive | – |
| Cc1cc(OCC(=O)c2ccc(Br)cc2)ccc1N1C(=O)CCC1=O | inactive | – |
| COc1cccc(C2c3c(ncn(CCN4CCOCC4)c3=N)Oc3ccc4ccccc4c32)c1 (stereo not given) | 2.51 µM (active) and 10 µM (active) | – |
